Data reported in PubChem BioAssay (NCATS).
A number with no mark means an inactive call. Calls come from the whole dose curve; as a rule, active = well fitted inhibition curve with a large enough effect; inconclusive = small, poorly fitted or top-dose-only effect; inactive = no such curve, though single readings can be large or run the other way. Records with an inconclusive call do not appear.

Assay: qHTS assay for measurement of the activity of small molecule inhibitors on Zika virus induced Caspase-3 activity in human iPSC derived neural progenitor cells (hNPCs) (AID 1224857); note: % of control where 0% means no effect; nearly all actives have a fitted effect of over 65% in size
Conditions: hNPCs ZIKV-induced caspase-3/7, Caspase-Glo luminescence, 6 h; series mostly up to 45.7 µM; activity change, negative = inhibition: at the top concentration
Procedure, shortened: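 Pretreat hNPCs with compound 1 h; infect ZIKV 2 FFU/cell; 6 h 37 C, 5% CO2; Caspase-Glo 3/7, 30 min RT; luminescence; normalize to no-virus and virus-only wells.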

Structure (SMILES)	activity change, negative = inhibition
COC(=O)C1=C(C)NC(COC(N)=O)=C(C(=O)OC(C)C)C1c1cccc(Cl)c1Cl (centres undefined)	-11.8%
COC(=O)c1cc(S(N)(=O)=O)ccc1OC	-2.66%
CCN(CC)C(=O)C1CN2CCc3cc(OC)c(OC)cc3C2CC1OC(C)=O (centres undefined)	15.7%
CCCCC(CC)CNC(=O)CC(C)OC(=O)CCC(=O)O (centres undefined)	20.6%
C[C@@H](C1=C(CCN(C)C)Cc2ccccc21)c1ccccn1	4.6%
CN1Cc2cc(C(=O)N3CCC(C4CCNCC4)CC3)ccc2N[C@@H](CC(=O)O)C1=O	6.48%
CC(=O)N(CC(=O)N(C)C)c1ccccc1	-7.08%
COC(=O)c1cc(Cl)c(NC(C)=O)cc1OC	-0.281%
CC(NC(CCc1ccccc1)C(=O)O)C(=O)N1C(=O)N(C)CC1C(=O)O (centres undefined)	29.3%
O=C1Nc2cc(Cl)ccc2Oc2ccccc21	6.13%
N=C(N)c1ccc(OCCCOc2ccc(C(=N)N)cc2)cc1	10.6%
CCCCCCn1c(=O)c2c(ncn2C)n(C)c1=O	-4.13%
CCCC(=O)Nc1ccc(O)c(C(C)=O)c1	5.67%
CNC(=O)c1c(I)c(NC(C)=O)c(I)c(C(=O)O)c1I	-1.78%
Cc1ccc(/C=N/n2c(-c3ccccc3)csc2=S)cc1	7.17%
C/C(=C(/OCCOc1ccc(Cl)cc1)c1ccc(Cl)cc1Cl)n1ccnc1	-6.29%
CC(C)C[C@@H]1[C@H](c2ccccc2)OC(=O)N1CCCN1CCCCCC1	-2.49%
CO/N=C(\C(=O)O)c1csc(NC(=O)CCl)n1	3.42%
CO/N=C(/C(=O)N[C@@H]1C(=O)N2C(C(=O)[O-])=C(C[n+]3ccn4ncccc43)CS[C@H]12)c1nsc(N)n1	4.96%

Structure (SMILES)	activity change, negative = inhibition
CN=C(N)NC(=O)Nc1c(C)cccc1C	-6.33%
C[C@@H]1CCC[C@H](C)N1CCCC(O)(c1ccccc1)c1ccccn1 (some centres undefined)	-1.18%
CN(C)CCOC1=Cc2ccccc2Sc2ccc(Cl)cc21	5.29%
Cc1cccc(N(C)C(=S)Oc2ccc3c(c2)CCC3)c1	-7.34%
OC1(c2ccccc2)CCNCC1	2.28%
CSCC[C@H](NC(=O)[C@H](Cc1c[nH]c2ccccc12)NC(=O)CCNC(=O)OC(C)(C)C)C(=O)N[C@@H](CC(=O)O)C(=O)N[C@@H](Cc1ccccc1)C(N)=O	-9.94%
COc1ccc2c(c1)CCCC2=O	15.8%
CC1CCCCN1CCCOC(=O)c1ccc(OC2CCCCC2)cc1 (centres undefined)	-0.857%
Nc1c(I)cc(I)c(C(=O)N(CCC(=O)O)c2ccccc2)c1I	8.49%
COc1cc2c(cc1OC)C(=O)CC2	-5.42%
CCN1CCN(c2cc(-c3ccc(F)cc3)c3c(n2)CCCCCC3)CC1	71.7% [at 20.5 µM]
CCCC(CCC)(C(=O)OCC)C(=O)OCC	-18.5%
Cc1ccc(Cl)c(OCC(O)CNC(C)(C)C)c1 (centres undefined)	6.91%
O=[N+]([O-])c1ccc(O)c2ncccc12	-2.73%
CCC(=O)Oc1ccc2c(c1)CC[C@@H]1[C@@H]2CC[C@@]2(C)[C@H]1C[C@@H](OC(=O)CC)[C@@H]2OC(=O)CC	-8.98%
CCN(CC)CC(=O)Nc1c(C)cccc1C(=O)OC	37.9%
Nc1ccc2c(c1)CN1C(=O)c3ccccc3C1=N2	-171% [at 20.5 µM]
CC(Oc1c(Cl)cccc1Cl)C1=NCCN1 (centres undefined)	-1.17%

Assay: qHTS assay for measurement of the activity of small molecule inhibitors on Zika virus induced Caspase-3 activity in human astrocytoma cells (AID 1224859);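 note: plate controls were ZIKV-infected untreated cells for no effect and uninfected cells for full effect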
Conditions: SNB-19 ZIKV-induced caspase-3/7, luminescence, 6 h; series mostly up to 45.7 µM; activity change, negative = inhibition: at the top concentration
Procedure, shortened: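 Human SNB-19 astrocytoma cells in RPMI 1640 with 10% FBS receive compound one hour ahead of Zika virus at 2 FFU/cell. After 6 h infection, caspase-3/7 activity is detected by Caspase-Glo luminescence.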

Structure (SMILES)	activity change, negative = inhibition
COC(=O)C1=C(C)NC(COC(N)=O)=C(C(=O)OC(C)C)C1c1cccc(Cl)c1Cl (centres undefined)	19.9%
COC(=O)c1cc(S(N)(=O)=O)ccc1OC	15.8%
CCN(CC)C(=O)C1CN2CCc3cc(OC)c(OC)cc3C2CC1OC(C)=O (centres undefined)	-10.9%
CCCCC(CC)CNC(=O)CC(C)OC(=O)CCC(=O)O (centres undefined)	-9.08%
C[C@@H](C1=C(CCN(C)C)Cc2ccccc21)c1ccccn1	12.6%
CN1Cc2cc(C(=O)N3CCC(C4CCNCC4)CC3)ccc2N[C@@H](CC(=O)O)C1=O	14.6%
CC(=O)N(CC(=O)N(C)C)c1ccccc1	-5.4%
COC(=O)c1cc(Cl)c(NC(C)=O)cc1OC	2.34%
CC(NC(CCc1ccccc1)C(=O)O)C(=O)N1C(=O)N(C)CC1C(=O)O (centres undefined)	3.74%
O=C1Nc2cc(Cl)ccc2Oc2ccccc21	8.28%
N=C(N)c1ccc(OCCCOc2ccc(C(=N)N)cc2)cc1	-3.17%
CCCCCCn1c(=O)c2c(ncn2C)n(C)c1=O	-1.77%
CCCC(=O)Nc1ccc(O)c(C(C)=O)c1	-4.19%
CNC(=O)c1c(I)c(NC(C)=O)c(I)c(C(=O)O)c1I	1.56%
Cc1ccc(/C=N/n2c(-c3ccccc3)csc2=S)cc1	-6.09%
C/C(=C(/OCCOc1ccc(Cl)cc1)c1ccc(Cl)cc1Cl)n1ccnc1	-8.65%
CC(C)C[C@@H]1[C@H](c2ccccc2)OC(=O)N1CCCN1CCCCCC1	-17.2%
CO/N=C(\C(=O)O)c1csc(NC(=O)CCl)n1	-11.2%
CO/N=C(/C(=O)N[C@@H]1C(=O)N2C(C(=O)[O-])=C(C[n+]3ccn4ncccc43)CS[C@H]12)c1nsc(N)n1	-7.09%

Structure (SMILES)	activity change, negative = inhibition
CN=C(N)NC(=O)Nc1c(C)cccc1C	-11.1%
C[C@@H]1CCC[C@H](C)N1CCCC(O)(c1ccccc1)c1ccccn1 (some centres undefined)	-16.8%
CN(C)CCOC1=Cc2ccccc2Sc2ccc(Cl)cc21	-10.8%
Cc1cccc(N(C)C(=S)Oc2ccc3c(c2)CCC3)c1	2%
OC1(c2ccccc2)CCNCC1	57.1%
CSCC[C@H](NC(=O)[C@H](Cc1c[nH]c2ccccc12)NC(=O)CCNC(=O)OC(C)(C)C)C(=O)N[C@@H](CC(=O)O)C(=O)N[C@@H](Cc1ccccc1)C(N)=O	-5.27%
COc1ccc2c(c1)CCCC2=O	-7.66%
CC1CCCCN1CCCOC(=O)c1ccc(OC2CCCCC2)cc1 (centres undefined)	-14.9%
Nc1c(I)cc(I)c(C(=O)N(CCC(=O)O)c2ccccc2)c1I	2.92%
COc1cc2c(cc1OC)C(=O)CC2	7.16%
CCN1CCN(c2cc(-c3ccc(F)cc3)c3c(n2)CCCCCC3)CC1	-23.5% [at 20.5 µM]
CCCC(CCC)(C(=O)OCC)C(=O)OCC	-9.56%
Cc1ccc(Cl)c(OCC(O)CNC(C)(C)C)c1 (centres undefined)	1.93%
O=[N+]([O-])c1ccc(O)c2ncccc12	-1.9%
CCC(=O)Oc1ccc2c(c1)CC[C@@H]1[C@@H]2CC[C@@]2(C)[C@H]1C[C@@H](OC(=O)CC)[C@@H]2OC(=O)CC	-2.29%
CCN(CC)CC(=O)Nc1c(C)cccc1C(=O)OC	-5.06%
Nc1ccc2c(c1)CN1C(=O)c3ccccc3C1=N2	-111% [at 20.5 µM]
CC(Oc1c(Cl)cccc1Cl)C1=NCCN1 (centres undefined)	30.8%
